The list is not random: actives were taken first. Their share in the collection is about 7.9%.
Marburg entry inh: blocks Marburg virus binding to or entry into cells; 300,000 tested, 1.8% active; Marburg virus pseudotyped entry inhibition, cell reporter; Potency, µM (series often up to 37.8 µM), usual class: inhibitors; calls by dose curve; tested in HEK293 cells
FMDV antiviral: blocks foot and mouth disease virus. FMDV antiviral cell-based qHTS. Potency, µM (titrated, usually from 57.9 µM), hits mostly inhibitors. 410,000 tested, 1.2% active. AID 1159524; calls by dose curve; tested in HEK293T cells; further: read-out not given here; nearly all actives have a fitted effect of over 45% in size
HCV inhibitor: inhibitors of hepatitis C virus infection. 340,000 tested, 3.4% active. Huh7.5.1 HCVcc-Cre infection, luciferase reporter, 44 h. Potency, µM (titrated, usually from 41.8 µM), actives largely listed as inhibitors; active means well fitted inhibition curve with a large enough effect; inconclusive means small, poorly fitted or top-dose-only effect, or another doubt; inactive means no such curve, though single readings can be large or run the other way
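Cells (1,000/well) were plated 4 h before compound, then infected with HCVcc-Cre virus (~0.5 moi). After 44 h further culture, infection was read as luciferase luminescence following a 15 min substrate incubation at room temperature.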
HCMV inh: inhibitors of human cytomegalovirus; 410,000 tested, 4.5% active; activity change, negative = inhibition, % at 57.5 µM; HFF cells, HCMV-luciferase reporter, 72 h; active compounds read low; AID 1259415; in the data active means activity change below about -60%; inconclusive means no clear call, values can overlap the other calls; inactive means above about -39%
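Screen run at 2 compound doses on HFFs infected with reporter HCMV, MOI 1 PFU/cell. Luciferase activity from cell lysates at 72 h post infection gave inhibition relative to buffer-only and Salinomycin wells.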
Lassa entry inh: blocks Lassa virus binding to or entry into cells; Lassa virus pseudotype entry inhibition, cell reporter; AID 540256; 300,000 tested, 1.2% active; Potency, µM (titrated, usually from 37.9 µM), actives largely listed as inhibitors; calls by dose curve; tested in HEK293 cells; further: nearly all actives have a fitted effect of over 50% in size
Numbers stand for hits.

What do the screens show for `O=C(O)c1ccc(C=C(c2nc3ccccc3s2)c2nc3ccccc3s2)cc1`?
Marburg entry inh: inactive; FMDV antiviral: inconclusive; HCV inhibitor: inactive; HCMV inh: inactive; Lassa entry inh: inconclusive

How did CC(=NNC(=S)N1CC2CCC(CC2)C1)c1ccccn1 do in these assays?
FMDV antiviral: inactive; HCMV inh: -99.6

What do the screens show for `COc1ccccc1C(=O)NC(=S)Nc1ccc(NC(=O)c2ccco2)cc1`?
Marburg entry inh: inconclusive; FMDV antiviral: inactive; HCV inhibitor: inactive; HCMV inh: -75; Lassa entry inh: inactive

Results for Cc1ccc(-n2c(C)cc(/C=C3/C(=O)NC(=O)N(C)C3=O)c2C)cc1 ?
Marburg entry inh: inactive; FMDV antiviral: inactive; HCV inhibitor: inactive; HCMV inh: inactive; Lassa entry inh: inactive

How did COc1ccccc1C(=O)NC(=S)Nc1ccc(NC(=O)c2cccs2)cc1 do in these assays?
Marburg entry inh: inconclusive; FMDV antiviral: inconclusive; HCV inhibitor: inconclusive; HCMV inh: -67; Lassa entry inh: inactive

What do the screens show for `Cc1cccc(N(Cc2ccccc2)C(=O)c2cc(S(=O)(=O)N3CCOCC3)ccc2Cl)c1`?
Marburg entry inh: 12.6µM; FMDV antiviral: inactive; HCV inhibitor: inconclusive; HCMV inh: inconclusive; Lassa entry inh: inconclusive

How did CCOC(=O)C1C(=O)C=C(c2ccc(C)cc2)CC1c1ccc([N+](=O)[O-])cc1 (centres undefined) do in these assays?
Marburg entry inh: inconclusive; FMDV antiviral: inactive; HCV inhibitor: inconclusive; HCMV inh: -70.7; Lassa entry inh: inactive

What do the screens show for `COc1ccc(S(=O)(=O)NCc2ccncc2)cc1OC`?
Marburg entry inh: inactive; FMDV antiviral: inactive; HCV inhibitor: inconclusive; HCMV inh: -65; Lassa entry inh: inactive

How did O=C(C1CCC1)N1CCN(S(=O)(=O)c2ccc(F)cc2)CC1 do in these assays?
Marburg entry inh: inactive; FMDV antiviral: inactive; HCV inhibitor: inactive; HCMV inh: inactive; Lassa entry inh: inactive

What do the screens show for `Cc1cc(/C=C2/NC(=O)NC2=O)c(C)n1-c1sc2c(c1C#N)CCCC2`?
Marburg entry inh: inconclusive; FMDV antiviral: inactive; HCV inhibitor: inactive; HCMV inh: -72.8; Lassa entry inh: 4.47µM

What do the screens show for `Cc1ccc(COc2ccc3oc(-c4ccccc4)c(C(=O)O)c3c2)cc1`?
FMDV antiviral: inactive; HCMV inh: inactive; Lassa entry inh: inactive

Results for Cc1cc(C(=O)NCc2nc(-c3ccccc3NC(=O)C3CCCO3)oc2C)nc(C)n1 (centres undefined) ?
FMDV antiviral: inactive

Results for Cn1c(N)c(C(=O)COC(=O)c2ccccc2C(=O)c2ccc(Cl)c([N+](=O)[O-])c2)c(=O)n(C)c1=O ?
Marburg entry inh: 11.2µM; FMDV antiviral: inconclusive; HCV inhibitor: 11.2µM; Lassa entry inh: inconclusive

What do the screens show for `Cc1ccc(/C=C2\SC(=S)N(CCCC(=O)NC3CCCC3)C2=O)cc1`?
Marburg entry inh: inconclusive; FMDV antiviral: 16µM; HCV inhibitor: inactive; HCMV inh: -61; Lassa entry inh: 1.1µM

What do the screens show for `COc1ccc(-c2ccc3oc(-c4ccsc4)cc3c2)cc1`?
FMDV antiviral: inactive; HCV inhibitor: inactive; HCMV inh: inactive

What do the screens show for `COCCn1c(SCc2ccc(C(=O)OC)o2)nc2ccccc2c1=O`?
Marburg entry inh: inactive; HCV inhibitor: inactive; HCMV inh: inactive; Lassa entry inh: inactive

How did COc1ccccc1NC(=O)c1c(N=Cc2c(O)ccc3ccccc23)cnn1C do in these assays?
Marburg entry inh: inconclusive; FMDV antiviral: inconclusive; HCV inhibitor: inconclusive; HCMV inh: -89; Lassa entry inh: inconclusive

Results for CC(C)c1ccccc1OS(N)(=O)=O ?
FMDV antiviral: inactive; HCV inhibitor: inactive; HCMV inh: inactive

What do the screens show for `COc1cc2[nH]c(=S)nc(NCc3cccs3)c2cc1OC`?
Marburg entry inh: inactive; FMDV antiviral: inactive; HCV inhibitor: 25.1µM; HCMV inh: inactive; Lassa entry inh: inactive

Results for CC(C)(C)c1ccc(S(=O)(=O)N2CCC(c3ccncc3)CC2)cc1 ?
FMDV antiviral: inconclusive; HCMV inh: -82.7; Lassa entry inh: inconclusive

What do the screens show for `O=C(CSc1nc(-c2cccs2)cc(C(F)(F)F)n1)NCc1ccco1`?
Marburg entry inh: inactive; HCV inhibitor: inconclusive; HCMV inh: -75; Lassa entry inh: inactive

Compound activity: PubChem, National Center for Advancing Translational Sciences (NCATS)
